Results filed as inconclusive are left out. Activity calls are given as the source filed them. How the source made its calls: active means hit-call score of the fitted dose curve at least 0.9, where 1 is the maximum; inconclusive means response in the unintended direction; inactive means score below 0.9.
How the values were obtained:
[1] = TOX21_p53_BLA_p2_viability: Viability Assessment in the Tox21 HCT-116 p53 Agonism Beta-lactamase Assay, Phase 2 (AID 2283591);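 further: compound exposure lasted 16 h at 37 °C; actives lower the ATP signal meaning cytotoxicity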
Outline: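 Cytotoxicity readout: CellTiter-Glo ATP luminescence, 30 min at room temperature, after the beta-lactamase read. Cells were HCT116 exposed 16 h at 37C to compounds pin-transferred at 217-fold dilution from DMSO stocks.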

[2] = biological target: Cellular tumor antigen p53 (Homo sapiens) (UniProt P04637); assay: TOX21_p53_BLA_p2_ratio: Tox21 HCT-116 p53 Agonism Beta-lactamase Assay, Ratio, Phase 2 (AID 2283592)
Chain of Cellular tumor antigen p53 (Homo sapiens) (P04637 whole entry, looked up): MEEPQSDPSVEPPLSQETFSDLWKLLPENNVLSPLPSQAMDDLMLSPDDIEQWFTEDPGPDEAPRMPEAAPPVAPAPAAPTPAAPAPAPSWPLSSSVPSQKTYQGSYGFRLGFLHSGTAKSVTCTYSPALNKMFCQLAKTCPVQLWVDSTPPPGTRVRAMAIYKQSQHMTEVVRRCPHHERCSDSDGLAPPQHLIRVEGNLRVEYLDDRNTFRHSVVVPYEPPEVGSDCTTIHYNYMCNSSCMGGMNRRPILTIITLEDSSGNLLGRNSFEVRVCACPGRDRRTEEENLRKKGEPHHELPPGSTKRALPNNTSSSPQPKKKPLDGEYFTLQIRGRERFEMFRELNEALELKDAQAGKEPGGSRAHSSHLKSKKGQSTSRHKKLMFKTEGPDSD
Outline: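 Gain-of-signal p53 agonism was scored from the beta-lactamase FRET ratio (460/530 nm, 405 nm excitation) in HCT116 cells treated 16 h at 37C, 5% CO2, with DMSO serving as negative control and baseline.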

[3] = TOX21_p53_BLA_p3_viability: Viability Assessment in the Tox21 HCT-116 p53 Agonism Beta-lactamase Assay, Phase 3 (AID 2283593);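 further: cells exposed to compound for 16 h before reading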
Outline: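 Cellular ATP was quantified by CellTiter-Glo luminescence, read after 30 min at room temperature. Beforehand, HCT116 cells (4000/well) received compound 5 h post-seeding, 217-fold diluted from DMSO, then incubated 16 h at 37C.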

[4] = TOX21_p53_BLA_p4_viability: Viability Assessment in the Tox21 HCT-116 p53 Agonism Beta-lactamase Assay, Phase 4 (AID 2283597);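 further: hits lower the luminescence signal meaning cytotoxicity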
Outline: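 Following a 16 h exposure at 37C, the treated HCT116 wells were first read for the FRET ratio. They were then lysed with CellTiter-Glo, and ATP luminescence was recorded after 30 min at room temperature.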

[5] = biological target: Cellular tumor antigen p53 (Homo sapiens) (UniProt P04637); assay: TOX21_p53_BLA_p5_ratio: Tox21 HCT-116 p53 Agonism Beta-lactamase Assay, Ratio, Phase 5 (AID 2283599)
Outline: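 Beta-lactamase reporter ratio (blue 460 nm over green 530 nm, 405 nm excitation) after 2 h CCF4-AM loading, in HCT-116 cells exposed 16 h at 37 C to compounds pinned at 217-fold dilution. Increases relative to DMSO baseline scored.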

[6] = TOX21_p53_BLA_p5_viability: Viability Assessment in the Tox21 HCT-116 p53 Agonism Beta-lactamase Assay, Phase 5 (AID 2283600)
Outline: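 After the 460/530 nm beta-lactamase measurement, the wells received an ATP-detection luciferase reagent; signal was read 30 min later at RT. Compound treatment lasted 16 h on cells pre-incubated 5 h post-seeding.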

[7] = biological target: Cellular tumor antigen p53 (Homo sapiens) (UniProt P04637); assay: TOX21_p53_BLA_p4_ratio: Tox21 HCT-116 p53 Agonism Beta-lactamase Assay, Ratio, Phase 4 (AID 2283601)
Outline: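 Signal is the blue/green (460nm/530nm) ratio of cleaved versus uncleaved CCF4-AM substrate, read after 2 h substrate loading. Cells were HCT116 carrying the p53-responsive beta-lactamase reporter, dosed 16 h at 37C, 5% CO2; CellTiter-Glo measured in parallel.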

SMILES | outcome [1] | outcome [2] | outcome [3] | outcome [4] | outcome [5] | outcome [6] | outcome [7] | AC50 [4]
C=Cc1ccccc1 | inactive | inactive | inactive | inactive | inactive | inactive | inactive | –
Oc1ccccc1C=NCc1ccccc1 | inactive | inactive | inactive | inactive | inactive | inactive | inactive | –
CC[C@@]1([C@@H]2O[C@@H]([C@H]3O[C@@](O)(CO)[C@H](C)C[C@@H]3C)C[C@@H]2C)CC[C@H]([C@]2(C)CC[C@]3(C[C@H](O)[C@@H](C)[C@@H]([C@@H](C)[C@@H](OC)[C@H](C)C(=O)O)O3)O2)O1 (stereo in doubt) | inactive | inactive | inactive | inactive | inactive | inactive | inactive | –
Cc1cc(CC(=O)O)c(C)n1-c1ccc(Cl)cc1 | inactive | inactive | inactive | inactive | inactive | inactive | inactive | –
CN(C)C/C=C(/c1ccc(Br)cc1)c1cccnc1 | inactive | inactive | inactive | inactive | inactive | inactive | inactive | –
CC(C)N1CCN(c2ccc(OC[C@H]3CO[C@](Cn4cncn4)(c4ccc(Cl)cc4Cl)O3)cc2)CC1 | inactive | inactive | inactive | – | inactive | inactive | inactive | 10.3 µM (active)
CC(C)CN(C[C@@H](O)[C@H](Cc1ccccc1)NC(=O)O[C@H]1CO[C@H]2OCC[C@H]21)S(=O)(=O)c1ccc(N)cc1 | inactive | inactive | inactive | inactive | inactive | inactive | inactive | –
CCCC[P+](C)(CCCC)CCCC | inactive | inactive | inactive | inactive | inactive | inactive | inactive | –
On1nnc2ccccc21 | inactive | inactive | inactive | inactive | inactive | inactive | inactive | –
Cc1cc(-c2ccc(N=Nc3ccc4c(S(=O)(=O)O)cc(S(=O)(=O)O)c(N)c4c3O)c(C)c2)ccc1N=Nc1ccc2c(S(=O)(=O)O)cc(S(=O)(=O)O)c(N)c2c1O | inactive | inactive | inactive | inactive | inactive | inactive | inactive | –

From PubChem BioAssay (EPA / NIEHS)
